Results filed as inconclusive are left out. A call without a number means that no potency is given here. The source made the active and inactive calls. The call rests on the fitted dose curve; in most records, active means well fitted curve in the direction sought with a large enough effect; inconclusive means small, poorly fitted or top-dose-only effect, or another doubt; inactive means no such curve, though single readings can be large; an effect the other way counts as inactive or inconclusive.

The first assay can be described thus: qHTS for ATAD5 Agonist screened against the NCATS CANVASS Library (AID 1347367).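 Further: luciferase reporter driven by ATAD5 which rises upon DNA damage.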 The settings on record: HEK293T ATAD5-luciferase reporter, luminescence, 16 h; series mostly up to 46.1 µM. In a few lines: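 Genotoxicity was scored as increased ATAD5-luciferase luminescence in HEK293T after 16hr of exposure, with cell viability measured by fluorescence beforehand in the same well.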
As for `COc1ccc([C@@H]2c3cc4c(cc3C(=O)[C@H](C)C2C)OCO4)cc1OC` (stereo partly specified), the Potency entry was “inactive”.

As to `C/C(=C\[C@H](C)C(=O)C[C@H](O)CC1CC(=O)NC(=O)C1)[C@@H]1OC(=O)CCCC/C=C/[C@@H](O)C[C@@H]1C`, the Potency result was “inactive”.

`CC1=C[C@H]2[C@H]3C(=O)C(c4ccc(O)cc4)=C[C@@]3(c3ccc(O)cc3)[C@@H]1C(=O)[C@]2(C)O`: the Potency entry is “inactive”. The same measure, in the same setting: with `C=C1C(=O)O[C@H]2[C@H]1CCC(C)=C1CC[C@@](C)(O)[C@@H]12` the entry was “inactive”.

In the case of `C/C(=C\[C@H](C)C(=O)/C=C/CC1CC(=O)NC(=O)C1)[C@@H]1OC(=O)CCCC/C=C/[C@H](O)[C@@H](O)[C@@H]1C`, the Potency result is “inactive”.

On to `C[C@H](c1cnc(N)[nH]1)c1ccc(O)c2[nH]cc(-c3cnc(-c4c[nH]c5ccccc45)c(=O)[nH]3)c12`, for which the Potency entry was “inactive”. Still for that read-out and setting: with `COc1ccc([C@@H]2c3cc4c(cc3C[C@H](C)C2C)OCO4)cc1OC` (stereo partly specified) the entry was “inactive”; with `CC[C@@H]1[C@H](C)[C@H](c2cc(OC)c(OC)cc2OC)[C@@H](C)[C@H](c2cc(OC)c(OC)cc2OC)[C@]12C=C(OC)C(=O)C=C2OC`, “inactive”. On the same count and under the same terms, with `C[C@H]1CCC2(OC1)O[C@H]1C[C@H]3[C@@H]4CC(=O)[C@]5(O)C[C@H](O)CC[C@@]5(C)[C@H]4CC[C@@]3(C)[C@H]1[C@H]2C` (stereo partly specified) the entry was “inactive”; with `C/C1=C/[C@@H](C)[C@H](O)C/C=C/CC/C=C/C(=O)O[C@@H]1[C@H](C)C(=O)CCCC1CC(=O)NC(=O)C1`, “inactive”.

With `C=C1C[C@H]2O[C@@H]3[C@@H]4[C@H](CC[C@@](C)(O)[C@@H]42)[C@H](C)COC3(C)[C@@H](OC(=O)CCCCCCC)CC1=O` (stereo partly specified), the Potency result is “inactive”.

Another assay in a line: G06 Cancer Cell Toxicity qHTS against the NCATS CANVASS Library (AID 1347368). Further: nearly all actives have a fitted effect of over 60% in size. Further: potency means the concentration at half of the fitted maximal effect. The note with it: G06 dog glioma cells, viability ATP luminescence, 72 h; series mostly up to 46.1 µM. In a few lines: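 G06 dog glioma cells seeded at 500 cells/well were exposed to compounds (11-point qHTS series) for 72 hr at 37C, 5% CO2; viability read as ATP content by CellTiterGlo luminescence.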
For `O[C@H]1C=C2[C@H]3CN(Cc4cc5c(cc43)OCO5)[C@H]2C[C@@H]1O`, the Potency is 6.62 µM (active).

For the compound `CC[C@@H](c1cc(OC)c(OC)cc1OC)[C@H](C)[C@@H](/C(C)=C/c1cc(OC)c(OC)cc1OC)c1cc(OC)c(OC)cc1OC`, the Potency result was “inactive”. The same measure, in the same setting: with `C/C=C/c1cc2c(c(=O)o1)C(=O)[C@@H](O)[C@H](C)O2` the figure was 5.26 µM (active); with `CN1CCc2cc3c(c4c2C1(C)C(=O)c1cc(O)ccc1-4)OCO3` (stereo unspecified), 1.18 µM (active). The same measure, in the same setting: with `CC(C)[C@@H]1CC(=O)c2coc3c2[C@H]1C[C@@H](C)C3=O` the entry was “inactive”; with `COC(=O)[C@@]1(C)CCC[C@]2(C)c3cc(OC)ccc3CC[C@@H]12`, “inactive”. Still for that read-out and setting: with `COc1cc2ccc(=O)oc2c(O)c1O[C@@H]1O[C@H](CO)[C@@H](O)[C@H](O)[C@H]1O` the figure was 8.12 µM (active). As for `O=C1CCC(=O)N(O)CCCCCNC(=O)CCC(=O)N(O)CCCCCNC(=O)CCC(=O)N(O)CCCCCN1`, the Potency is 8.33 µM (active). Consider `CC1=C(C)C(=O)OC(C(C)C2(O)CCC3C4C5OC5C5(O)CC=CC(=O)C5(C)C4CCC32C)C1` (stereo unspecified), for which the Potency was 23.5 µM (active). Same read-out and setting: with `C[C@H](CCC(O)C(C)(O)CO)[C@@]1(O)CC[C@@]2(C)C3=C(CC[C@@]21C)[C@@]1(C)CCC(OC(=O)CCC(=O)O)C(C)(C)[C@@H]1CC3` (stereo partly specified) the entry was “inactive”; with `COc1cc(C2C3=C(Cc4cc5c(cc42)OCO5)C(=O)OC3)cc(OC)c1OC` (stereo unspecified), 0.0935 µM (active); with `CO[C@@H]1[C@H](O)[C@@H](C)O[C@@H](OC[C@@H]2C(C)OC(=O)/C=C/[C@H](C)C(O[C@@H]3O[C@H](C)CC4(OC(=O)O[C@@H]4C)C3O)[C@@H](C)CC(C)C(=O)/C=C/[C@H]3OC23)[C@@H]1OC` (stereo partly specified), 16.6 µM (active). The same measure, in the same setting: with `C=C[C@@](C)(O)CC[C@@H]1[C@@]2(C)CCCC(C)(C)[C@@H]2CC[C@@]1(C)O` the entry was “inactive”.

With `COc1ccc([C@@H]2c3cc4c(cc3C(=O)[C@H](C)C2C)OCO4)cc1OC` (stereo partly specified), the Potency entry was “inactive”. Turning to `C/C(=C\[C@H](C)C(=O)C[C@H](O)CC1CC(=O)NC(=O)C1)[C@@H]1OC(=O)CCCC/C=C/[C@@H](O)C[C@@H]1C`, the Potency was 2.96 µM (active). On to `CC1=C[C@H]2[C@H]3C(=O)C(c4ccc(O)cc4)=C[C@@]3(c3ccc(O)cc3)[C@@H]1C(=O)[C@]2(C)O`, for which the Potency was 0.235 µM (active). On the same count and under the same terms, with `C=C1C(=O)O[C@H]2[C@H]1CCC(C)=C1CC[C@@](C)(O)[C@@H]12` the figure was 16.6 µM (active); with `C/C(=C\[C@H](C)C(=O)/C=C/CC1CC(=O)NC(=O)C1)[C@@H]1OC(=O)CCCC/C=C/[C@H](O)[C@@H](O)[C@@H]1C`, 5.9 µM (active); with `C/C1=C/[C@@H](C)[C@H](O)C/C=C/CC/C=C/C(=O)O[C@@H]1[C@H](C)C(=O)CCCC1CC(=O)NC(=O)C1`, 4.69 µM (active). The same measure, in the same setting: with `C=C1C[C@H]2O[C@@H]3[C@@H]4[C@H](CC[C@@](C)(O)[C@@H]42)[C@H](C)COC3(C)[C@@H](OC(=O)CCCCCCC)CC1=O` (stereo partly specified) the figure was 5.9 µM (active).

(Values after PubChem BioAssay (NCATS).)
